The results in this text go back to PubChem BioAssay.

Inconclusive results are not listed. Active and inactive are the calls of the source.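 The calls were made as follows, unless noted: active = efflux inhibition above 0.42, the validation set average plus 4 SD; inconclusive = no clear call, values can overlap the other calls; inactive = the rest.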

Experiment [1] can be described thus: yeast TOR pathway RPL19A-GFP modulators, primary screen, cell-based, S. cerevisiae, multiplex flow cytometry (AID 1862; in the data active = percent of DMSO control GFP below about 86%;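 also: lower values mimic rapamycin by blocking the RPL19A rise seen in DMSO cells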). The settings on record: S. cerevisiae RPL19A-GFP strain, flow cytometry fluorescence, 3 h; at 10 µM; stronger effect = lower value.
Experiment [2] can be described thus: modulators of MEP2-GFP levels in yeast, primary screen, S. cerevisiae, multiplex flow cytometry (AID 1867;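 active = GFP response, as percent of the DMSO control, above the screen-wide mean plus 3 SD, about 139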;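 also: median GFP channel fluorescence of barcode-gated MEP2-GFP cells measured by flow cytometry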). The settings on record: S. cerevisiae MEP2-GFP strain, 3 h, at 10 µM, stronger effect = higher value, 100% means same as DMSO wells.
Experiment [3] in a line: modulators of CIT2-GFP expression in yeast, primary screen, S. cerevisiae, GFP fusion, multiplex flow cytometry (AID 1870;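 active = percent response above a set limit, the screen-wide mean plus 3 SD, cut at about 130% in these data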;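 also: barcoded CIT2-GFP strain pooled with four other GFP strains with rapamycin as positive control; median GFP fluorescence per well over plate mean of DMSO wells so 100% = DMSO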). The settings on record: 3 h, at 10 µM, stronger effect = higher value.
Experiment [4] is described as follows: modulators of LAP4-GFP expression in yeast, primary screen, S. cerevisiae, multiplex flow cytometry (AID 1873;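 active = GFP signal, as percent of the solvent control, above the screen mean plus 3 SD, about 149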). The settings on record: 3 h, at 10 µM, stronger effect = higher value.
Experiment [5] is described as follows: modulators of AGP1-GFP expression in yeast TOR pathway, primary screen, cell-based, multiplex flow cytometry, S. cerevisiae (AID 1887;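 active = GFP signal above the screen-wide mean plus 3 SD, that is over about 124.5% of the solvent control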;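 also: AGP1-GFP fusion strain of S. cerevisiae within a five-strain barcoded multiplex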). The settings on record: 3 h, at 10 µM, stronger effect = higher value.
Experiment [6] in a line: inhibitors of CD8+ T cell-vesicle binding, pilot screen, LFA-1/ICAM-1 modulator project, MLPCN validation set, flow cytometry (AID 2523;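 active = response below a set limit, under 55% cells CD8-positive and vesicle-bound, and CD8 cells' 90th-percentile brightness under 279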;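 as to vesicle binding response: mean PE anti-B7-1 fluorescence of CD8+ cells relative to row control; 100% = QL9-loaded vesicles with DMSO vehicle in the same plate row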). The settings on record: 2C mouse CD8+ T cells, at 7 µM, stronger effect = lower value; double positive events: measured here: CD8+/vesicle+ event percentage.
Experiment [7] concerns the target Integrin beta-1 (Homo sapiens) + Integrin alpha-4 (Homo sapiens) (UniProt P13612+P05556). The experiment can be described thus: inhibition of HUTS-21 binding to VLA-4, pilot screen, VLA-4 allosteric modulator project, U937 cells, HUTS-21 mAb, flow cytometry, validation set (AID 2674;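 active = inhibition above 50%, about 3 SD of the validation set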;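 also: antibody binding induced by the VLA-4 ligand LDV present at three times its Kd; 0% = LDV ligand with antibody and no compound and 100% = antibody without LDV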). The settings on record: HUTS-21 LIBS mAb binding, at 6.7 µM, stronger effect = higher value, binding induced by LDV ligand.

The nature of experiment [8]: superoxide lowering in aged yeast cells, pilot screen, validation compound set (AID 2706;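 active = superoxide response below 65% of plate, a cut near 3 SD across the whole screen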;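 also: yeast exposed to compound for one week at 30 degrees C before staining; 100% = mean of all compound wells on the same plate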). The settings on record: S. cerevisiae aging, superoxide DHE fluorescence; at 10 µM; stronger effect = lower value.
The target in experiment [9] is Beta-adrenergic receptor kinase 1 (Homo sapiens) (UniProt P25098). Description: GRK2 binders displacing RNA aptamer, biochemical, validation, human GRK2, bead flow cytometry (AID 488806;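 active = aptamer binding inhibition above 30%, about 3 SD of noise from non-fluorescent compounds; inactive = inhibition at or below 30%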). The settings on record: bead-bound GRK2, FAM-aptamer displacement, at 10 µM, stronger effect = higher value.
In experiment [10] the target is Beta-2 adrenergic receptor (Homo sapiens) (UniProt P07550). Description: beta2AR agonists driving receptor internalization, pilot screen, cell-based, FAP fluorogen, flow cytometry, validation set (AID 504459;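 active = percent response above 42, roughly 3 SD of non-fluorescent test compounds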;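 also: agonist-driven loss of surface beta2AR via internalization measured by FAP dye flow cytometry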). The settings on record: Am2.2-beta2AR cells, FAP surface receptor flow cytometry; at 10 µM; stronger effect = higher value.
Experiment [11] concerns the target AP-2 complex subunit beta (Homo sapiens) (UniProt P63010). Description: inhibitors of arrestin peptide binding to AP2, pilot screen, biochemical, validation set, GST-AP2 beads, flow cytometry (AID 504541;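 active = inhibition above 54%, about 3 SD of non-fluorescent compounds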;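 also: AP2 carries R879A mutation and is captured from E. coli lysate; bead-bound FITC arrestin peptide fluorescence measuring arrestin peptide binding to AP2; 0% = DMSO wells and 100% = excess unlabeled arrestin peptide control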). The settings on record: FITC arrestin peptide, at 10 µM, stronger effect = higher value, AP2 beta2 appendage fragment, R879A mutant.
A short description of experiment [12]: yeast V-ATPase proton transport modulators, S. cerevisiae, pHLuorin, HTS validation (AID 504600; in the data active = response above about 15%;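 also: plate controls were DMSO for no effect and reference compound for full effect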). The settings on record: S. cerevisiae pHLuorin cytosolic pH, at 10 µM, stronger effect = higher value.
In experiment [13] the test system is anti-desmoglein-3 scFv antibody binding to human DSG3. Description: inhibitors of anti-DSG3 scFv binding to DSG3, pilot screen, biochemical, validation compound set, bead-based, flow cytometry (AID 588368;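 active = binding below the plate cutoff, the plate median minus 3 SD, with a reading above zero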;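 also: signal is the median channel fluorescence of bead-bound GFP antibody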). The settings on record: Protein G beads, DSG3-Fc, scFv-GFP binding, at 10 µM, stronger effect = lower value.
A short description of experiment [14]: inhibitors of fungal efflux pumps CDR1, CDR2, MDR1, pilot screen, validation compound set, multiplex, phenotypic (AID 588506).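 Also: Nile Red retained in cells so higher fluorescence means more efflux inhibition; 0 = negative control wells and 1 = enniatin B 25 µM full block.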 The settings on record: S. cerevisiae pump-expressing triplex, Nile Red efflux flow cytometry; at 10 µM; stronger effect = higher value; the pumps come from Candida albicans.
For experiment [15], the target named is ATP-binding cassette sub-family B member 6 (Homo sapiens) (UniProt Q9NP58). The experiment can be described thus: ABCB6 transporter inhibitors, pilot screen, K562-ABCB6 cells, flow cytometry, validation set (AID 588550;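 active = inhibition above the screen-wide mean plus 3 SD, about 51%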;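 also: 0% = DMSO wells and 100% = benzethonium chloride 70 µM positive control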). The settings on record: K562-ABCB6 porphyrin accumulation, 1 h, at 10 µM, stronger effect = higher value.
Experiment [16] is described as follows: promoters of myeloid differentiation in arrested cells, primary screen, cell-based, GFP/MAC1 double positive, flow cytometry, validation set (AID 588685;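 active = differentiation response of at least 50%, scaled between solvent and reference control, from cells with both markers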;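 also: compound exposure lasts four days before antibody staining and flow analysis; 0% = DMSO wells and 100% = 5 µM fulvestrant positive control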). The settings on record: ER-HoxA9 marrow cells, stronger effect = higher value, normalized: vehicle 0, fulvestrant 100.

Sequence of Integrin beta-1 (Homo sapiens) + Integrin alpha-4 (Homo sapiens) (P05556 whole entry, looked up): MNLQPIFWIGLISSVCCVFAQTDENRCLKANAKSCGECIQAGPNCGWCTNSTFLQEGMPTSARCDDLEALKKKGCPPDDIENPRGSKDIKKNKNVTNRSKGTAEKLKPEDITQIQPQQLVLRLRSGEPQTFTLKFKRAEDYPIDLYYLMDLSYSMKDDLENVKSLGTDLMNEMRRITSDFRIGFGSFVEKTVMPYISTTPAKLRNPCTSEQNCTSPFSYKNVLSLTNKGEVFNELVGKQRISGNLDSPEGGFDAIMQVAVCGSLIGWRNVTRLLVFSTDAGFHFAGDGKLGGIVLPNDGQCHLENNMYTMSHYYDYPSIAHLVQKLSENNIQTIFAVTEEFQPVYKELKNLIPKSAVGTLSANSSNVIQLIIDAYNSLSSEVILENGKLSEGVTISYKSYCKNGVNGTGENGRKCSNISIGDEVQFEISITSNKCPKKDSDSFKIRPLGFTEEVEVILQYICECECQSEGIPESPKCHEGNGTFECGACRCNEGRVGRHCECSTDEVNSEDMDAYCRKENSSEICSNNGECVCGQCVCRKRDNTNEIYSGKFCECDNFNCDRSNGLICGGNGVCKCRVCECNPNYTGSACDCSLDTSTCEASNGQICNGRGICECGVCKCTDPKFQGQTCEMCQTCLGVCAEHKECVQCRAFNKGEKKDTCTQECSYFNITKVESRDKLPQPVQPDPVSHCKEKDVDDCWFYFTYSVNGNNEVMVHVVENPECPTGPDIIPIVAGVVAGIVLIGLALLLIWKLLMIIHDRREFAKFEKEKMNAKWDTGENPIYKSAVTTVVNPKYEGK
Sequence of Integrin beta-1 (Homo sapiens) + Integrin alpha-4 (Homo sapiens) (P13612 whole entry, looked up): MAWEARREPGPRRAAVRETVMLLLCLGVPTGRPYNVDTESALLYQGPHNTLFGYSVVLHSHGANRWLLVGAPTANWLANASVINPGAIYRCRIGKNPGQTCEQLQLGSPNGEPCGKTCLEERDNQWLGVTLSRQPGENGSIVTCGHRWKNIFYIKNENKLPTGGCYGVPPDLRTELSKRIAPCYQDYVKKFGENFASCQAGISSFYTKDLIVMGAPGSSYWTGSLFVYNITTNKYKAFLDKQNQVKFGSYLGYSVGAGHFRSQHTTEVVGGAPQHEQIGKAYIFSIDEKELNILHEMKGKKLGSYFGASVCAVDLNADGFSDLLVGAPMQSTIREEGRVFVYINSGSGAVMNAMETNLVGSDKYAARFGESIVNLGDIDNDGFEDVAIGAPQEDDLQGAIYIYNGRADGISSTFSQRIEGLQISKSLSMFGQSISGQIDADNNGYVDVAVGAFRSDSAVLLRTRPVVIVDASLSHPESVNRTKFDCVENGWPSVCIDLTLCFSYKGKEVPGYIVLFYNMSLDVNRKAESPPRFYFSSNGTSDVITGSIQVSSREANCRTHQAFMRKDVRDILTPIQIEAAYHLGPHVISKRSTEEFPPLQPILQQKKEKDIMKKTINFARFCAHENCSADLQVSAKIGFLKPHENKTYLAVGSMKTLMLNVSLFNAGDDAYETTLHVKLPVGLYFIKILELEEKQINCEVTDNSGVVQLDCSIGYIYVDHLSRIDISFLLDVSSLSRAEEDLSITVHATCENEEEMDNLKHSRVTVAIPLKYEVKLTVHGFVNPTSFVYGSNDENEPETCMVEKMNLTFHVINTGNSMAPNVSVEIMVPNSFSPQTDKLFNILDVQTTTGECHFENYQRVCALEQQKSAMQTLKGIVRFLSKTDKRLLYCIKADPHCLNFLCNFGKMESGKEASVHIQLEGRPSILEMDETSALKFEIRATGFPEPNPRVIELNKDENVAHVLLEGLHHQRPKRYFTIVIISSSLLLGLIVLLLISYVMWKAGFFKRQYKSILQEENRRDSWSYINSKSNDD
Sequence of AP-2 complex subunit beta (Homo sapiens) (P63010 whole entry, looked up, the tested form may be a part, one chain of several): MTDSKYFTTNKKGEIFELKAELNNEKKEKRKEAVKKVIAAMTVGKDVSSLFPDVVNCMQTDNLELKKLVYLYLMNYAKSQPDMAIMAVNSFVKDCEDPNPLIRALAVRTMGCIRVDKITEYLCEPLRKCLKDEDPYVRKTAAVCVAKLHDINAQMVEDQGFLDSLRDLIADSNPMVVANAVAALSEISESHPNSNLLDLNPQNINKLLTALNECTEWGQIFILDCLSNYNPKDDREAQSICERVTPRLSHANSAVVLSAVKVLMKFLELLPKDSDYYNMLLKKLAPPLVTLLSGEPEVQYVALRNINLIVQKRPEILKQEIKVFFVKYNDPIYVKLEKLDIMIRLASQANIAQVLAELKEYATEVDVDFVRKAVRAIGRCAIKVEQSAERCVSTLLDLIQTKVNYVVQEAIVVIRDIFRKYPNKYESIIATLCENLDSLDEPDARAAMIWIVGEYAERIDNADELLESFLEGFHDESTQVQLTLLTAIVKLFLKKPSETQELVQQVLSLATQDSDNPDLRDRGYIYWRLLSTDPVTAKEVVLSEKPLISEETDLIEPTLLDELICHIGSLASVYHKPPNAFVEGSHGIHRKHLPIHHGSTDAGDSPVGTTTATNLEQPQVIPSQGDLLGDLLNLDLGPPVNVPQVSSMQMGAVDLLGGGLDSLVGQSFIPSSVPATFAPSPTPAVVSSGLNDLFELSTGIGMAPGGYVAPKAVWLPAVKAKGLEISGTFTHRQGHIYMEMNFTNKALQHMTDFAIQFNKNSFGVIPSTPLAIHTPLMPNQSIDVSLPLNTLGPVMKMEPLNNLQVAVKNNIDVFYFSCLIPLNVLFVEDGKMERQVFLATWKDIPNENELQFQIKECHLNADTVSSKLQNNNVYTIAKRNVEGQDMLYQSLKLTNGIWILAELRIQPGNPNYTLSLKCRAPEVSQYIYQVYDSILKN
Sequence of Beta-adrenergic receptor kinase 1 (Homo sapiens) (P25098 whole entry, looked up): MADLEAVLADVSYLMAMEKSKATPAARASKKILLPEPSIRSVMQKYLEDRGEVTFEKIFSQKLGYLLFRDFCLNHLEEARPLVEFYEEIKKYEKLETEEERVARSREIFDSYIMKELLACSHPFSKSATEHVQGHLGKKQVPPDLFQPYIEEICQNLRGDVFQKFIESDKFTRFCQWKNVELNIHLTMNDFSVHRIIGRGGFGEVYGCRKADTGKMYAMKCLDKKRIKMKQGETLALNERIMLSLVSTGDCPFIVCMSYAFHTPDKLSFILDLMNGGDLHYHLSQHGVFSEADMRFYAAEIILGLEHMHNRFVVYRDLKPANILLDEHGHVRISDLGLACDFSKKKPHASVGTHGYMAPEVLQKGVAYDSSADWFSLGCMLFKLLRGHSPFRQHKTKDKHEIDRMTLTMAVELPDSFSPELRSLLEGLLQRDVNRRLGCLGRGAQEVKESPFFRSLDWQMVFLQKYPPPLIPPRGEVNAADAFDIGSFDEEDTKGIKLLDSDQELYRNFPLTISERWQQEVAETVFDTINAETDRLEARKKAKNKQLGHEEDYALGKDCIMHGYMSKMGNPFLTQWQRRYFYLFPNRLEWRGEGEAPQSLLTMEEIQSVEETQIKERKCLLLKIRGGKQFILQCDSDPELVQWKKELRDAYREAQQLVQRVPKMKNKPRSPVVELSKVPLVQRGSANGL
Sequence of ATP-binding cassette sub-family B member 6 (Homo sapiens) (Q9NP58 whole entry, looked up): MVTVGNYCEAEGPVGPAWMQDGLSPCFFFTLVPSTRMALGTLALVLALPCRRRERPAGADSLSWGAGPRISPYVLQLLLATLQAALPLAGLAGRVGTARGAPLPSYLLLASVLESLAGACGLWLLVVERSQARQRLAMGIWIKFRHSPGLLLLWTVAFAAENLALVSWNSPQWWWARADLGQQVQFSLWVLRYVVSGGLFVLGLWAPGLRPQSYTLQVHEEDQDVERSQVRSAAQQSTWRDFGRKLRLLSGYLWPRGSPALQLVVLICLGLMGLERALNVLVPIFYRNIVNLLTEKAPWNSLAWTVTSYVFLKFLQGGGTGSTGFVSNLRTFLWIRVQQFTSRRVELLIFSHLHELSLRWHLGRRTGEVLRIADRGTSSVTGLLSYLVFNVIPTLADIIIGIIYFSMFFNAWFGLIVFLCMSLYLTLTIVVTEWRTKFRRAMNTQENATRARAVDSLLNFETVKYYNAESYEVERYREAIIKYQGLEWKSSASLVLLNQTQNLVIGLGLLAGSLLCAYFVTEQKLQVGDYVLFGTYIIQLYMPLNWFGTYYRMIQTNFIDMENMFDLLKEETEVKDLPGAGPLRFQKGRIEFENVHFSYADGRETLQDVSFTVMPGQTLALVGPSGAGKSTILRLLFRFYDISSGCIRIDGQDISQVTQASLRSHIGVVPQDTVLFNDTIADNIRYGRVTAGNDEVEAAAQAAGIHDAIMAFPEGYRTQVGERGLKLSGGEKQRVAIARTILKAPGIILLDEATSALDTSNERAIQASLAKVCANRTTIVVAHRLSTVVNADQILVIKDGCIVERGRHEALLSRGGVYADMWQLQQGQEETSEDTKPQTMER
Sequence of Beta-2 adrenergic receptor (Homo sapiens) (P07550 whole entry, looked up): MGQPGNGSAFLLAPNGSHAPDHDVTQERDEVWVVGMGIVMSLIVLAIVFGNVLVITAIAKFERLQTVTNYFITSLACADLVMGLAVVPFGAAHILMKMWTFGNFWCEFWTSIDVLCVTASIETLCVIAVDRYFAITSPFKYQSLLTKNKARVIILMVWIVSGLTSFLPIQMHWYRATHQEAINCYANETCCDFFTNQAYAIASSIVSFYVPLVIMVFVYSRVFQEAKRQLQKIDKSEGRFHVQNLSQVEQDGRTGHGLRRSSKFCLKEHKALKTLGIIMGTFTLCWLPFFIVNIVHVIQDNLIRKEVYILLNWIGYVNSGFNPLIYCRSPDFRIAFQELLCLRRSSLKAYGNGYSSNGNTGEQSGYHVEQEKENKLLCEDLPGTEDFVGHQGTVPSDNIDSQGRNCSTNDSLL

Take `COc1ccc(OC)c(C(=O)c2coc3ccc(O)cc23)c1`: in [1], the percent of DMSO control GFP was 98.7% (inactive). In addition, the GFP response vs DMSO in experiment [2] was 109% (inactive); in experiment [4] it was 146% (inactive). Also, in experiment [3], the percent response of DMSO control is 94.4% (inactive). Besides, the GFP response, % of DMSO in experiment [5] is 109% (inactive). The double positive events in experiment [6] was determined as 63.7%. The vesicle binding response in experiment [6] was 192% (inactive). The inhibition is -2.82% (inactive) in [7], -14.6% (inactive) in experiment [11] and 0% (inactive) in experiment [15]. The superoxide response (% of plate) in experiment [8] is 88.2% (inactive). The aptamer binding inhibition in experiment [9] was 2% (inactive). Further, the response in [10] was -29.6% (inactive); in [12] it was 4.67% (inactive). Further, the binding (% of control) in [13] is 103% (inactive). In addition, the efflux inhibition (fraction of control) in experiment [14] was -0.04 (inactive). Also, in experiment [16], the differentiation response was 0.92% (inactive).
Regarding `CCOC(=O)C1NN=C(C(=O)c2ccccc2)C1c1ccc(Cl)cc1` (stereo not given), in experiment [1], the percent of DMSO control GFP is 98.3% (inactive). The figures for the GFP response vs DMSO in experiment [2] and in experiment [4] were 96.6% (inactive) and 93.7% (inactive), respectively. For the same molecule, the percent response of DMSO control in [3] was 91.3% (inactive). Moreover, the GFP response, % of DMSO in experiment [5] is 88.8% (inactive). This molecule also returned a double positive events in experiment [6] of 58.1%. The vesicle binding response in experiment [6] was 192% (inactive). In addition, the inhibition is 9.63% (inactive) in [7], -2.22% (inactive) in [11] and 9% (inactive) in experiment [15]. The superoxide response (% of plate) in experiment [8] was 106% (inactive). Further, the aptamer binding inhibition in experiment [9] was 3% (inactive). The response in [10] was 3.04% (inactive); in experiment [12], -0.54% (inactive). Moreover, the binding (% of control) in experiment [13] was 99% (inactive). In experiment [14], the efflux inhibition (fraction of control) was -0.005 (inactive). Also, the differentiation response in [16] is -6.03% (inactive).
`CN1C2CCC1CC(OC(c1ccccc1)c1ccccc1)C2` (stereo not given): the percent of DMSO control GFP in [1] is 101% (inactive). Besides, the GFP response vs DMSO in experiment [2] is 96.2% (inactive); in [4], 99.9% (inactive). The percent response of DMSO control in experiment [3] was 108% (inactive). Moreover, the GFP response, % of DMSO in experiment [5] was 98% (inactive). In experiment [6], this molecule returned a double positive events of 64.3%. Also, the vesicle binding response in [6] was 247% (inactive). Also, the inhibition in [7] is 19.3% (inactive); in experiment [11], -19% (inactive); in [15], -11% (inactive). For the same molecule, the superoxide response (% of plate) in [8] was 93% (inactive). The aptamer binding inhibition in experiment [9] was -8% (inactive). Besides, the response in [10] is 8.88% (inactive); in [12], 1.18% (inactive). Also, in [13], the binding (% of control) was 98.4% (inactive). The efflux inhibition (fraction of control) in experiment [14] is -0.1 (inactive). Also, the differentiation response in experiment [16] is 26.6% (inactive).
As for `NC(N)=N/N=C/c1c(Cl)cccc1Cl`, the percent of DMSO control GFP in experiment [1] is 102% (inactive). Moreover, the values for the GFP response vs DMSO in experiment [2] and in [4] were 105% (inactive) and 101% (inactive), respectively. The percent response of DMSO control in experiment [3] is 105% (inactive). For the same molecule, the GFP response, % of DMSO in [5] is 108% (inactive). Moreover, in experiment [6], the double positive events was found to be 67.2%. For the same molecule, the vesicle binding response in experiment [6] is 169% (inactive). Besides, the inhibition is -11.8% (inactive) in experiment [7], 5.82% (inactive) in [11] and -5% (inactive) in [15]. Also, the superoxide response (% of plate) in [8] was 81.5% (inactive). In experiment [9], the aptamer binding inhibition was -4% (inactive). Further, the response is -0.34% (inactive) in experiment [10] and -3.91% (inactive) in [12]. For the same molecule, the binding (% of control) in [13] is 99.4% (inactive). Further, in experiment [14], the efflux inhibition (fraction of control) is -0.085 (inactive). For the same molecule, the differentiation response in [16] was -13.3% (inactive).
`COc1ccc(C(=O)Nc2ccccc2C(=O)NC(Cc2c[nH]c3ccccc23)C(=O)O)cc1` (stereo not given): in [1], the percent of DMSO control GFP was 101% (inactive). In addition, the results for the GFP response vs DMSO in [2] and in experiment [4] were 107% (inactive) and 92.7% (inactive), respectively. Also, the percent response of DMSO control in [3] is 95.4% (inactive). In addition, the GFP response, % of DMSO in experiment [5] is 95.4% (inactive). The double positive events in [6] was found to be 64.5%. The vesicle binding response in experiment [6] is 174% (inactive). For the same molecule, the inhibition in experiment [7] is -28.5% (inactive); in [11], 51.3% (inactive); in experiment [15], -16% (inactive). Besides, in experiment [8], the superoxide response (% of plate) is 107% (inactive). The aptamer binding inhibition in experiment [9] is 3% (inactive). In addition, the response in experiment [10] was 10.6% (inactive); in experiment [12], -3% (inactive). The binding (% of control) in experiment [13] was 99.8% (inactive). The efflux inhibition (fraction of control) in experiment [14] is 0.33 (inactive). Besides, in [16], the differentiation response was 22.7% (inactive).
